Source: PubChem BioAssay AID1159580 (chemical genetic matrix, 2015)
Among all 5,500 compounds or so, about 2,000 (36%) were called active. Roughly 18% stayed inconclusive and do not appear here. Cut-off read from the data, not from the text of the source: active = normalized growth mostly below about 0.91 (no sharp cut-off); inconclusive = no clear call, values can overlap the other calls; inactive = mostly above about 0.92. Some of the results follow.

Test: chemical genetic growth profiling, strain panel (AID 1159580);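 note: tested at 20 µM; growth read once vehicle control cultures reached saturation at 30 °C; 1 = growth at the plate median or of vehicle wells; lower values mean less growth of the strain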
Settings: growth OD

Measured: normalized growth

COC(=O)COc1cc(Cl)c(Cl)cc1Cl
active: S. cerevisiae deletion strains, locus YLR039C, strain RIC1, hits give low values 0.613 | S. cerevisiae deletion strains, locus YNL183C, strain NPR1, hits give low values 0.809 | S. cerevisiae deletion strains, locus YNL307C, strain MCK1, hits give low values 0.855 | S. cerevisiae deletion strains, locus YPL256C, strain CLN2, hits give low values 0.786
inactive: S. cerevisiae deletion strains, locus YJR075W, strain HOC1, hits give low values 0.952 | S. cerevisiae deletion strains, locus YKL009W, strain mrt4, hits give low values 0.995 | S. cerevisiae deletion strains, locus YKL068W, hits give low values 0.955 | S. cerevisiae deletion strains, locus YKL085W, strain MDH1 (second series), hits give low values 0.949 | S. cerevisiae deletion strains, locus YKL085W, strain MDH1, hits give low values 0.949 | S. cerevisiae deletion strains, locus YKL160W, strain elf1, hits give low values 1 | S. cerevisiae deletion strains, locus YKL190W, strain CNB1, hits give low values 0.971 | S. cerevisiae deletion strains, locus YKR001C, strain vps1, hits give low values 0.916 | S. cerevisiae deletion strains, locus YKR026C, strain gcn3, hits give low values 0.992 | S. cerevisiae deletion strains, locus YKR091W, strain srl3, hits give low values 0.993 | S. cerevisiae deletion strains, locus YLL001W, strain dnm1, hits give low values 0.99 | S. cerevisiae deletion strains, locus YLL026W, hits give low values 0.993 | S. cerevisiae deletion strains, locus YLL041C, strain sdh2, hits give low values 1 | S. cerevisiae deletion strains, locus YLR027C, strain aat2, hits give low values 0.991 | S. cerevisiae deletion strains, locus YLR058C, strain SHM2, hits give low values 0.979 | S. cerevisiae deletion strains, locus YLR102C, strain apc9, hits give low values 0.957 | S. cerevisiae deletion strains, locus YLR113W, strain HOG1, hits give low values 0.879 | S. cerevisiae deletion strains, locus YLR221C, strain rsa3, hits give low values 0.987 | S. cerevisiae deletion strains, locus YLR258W, strain gsy2, hits give low values 0.994 | S. cerevisiae deletion strains, locus YLR262C, strain YPT6 (second series), hits give low values 0.863 | S. cerevisiae deletion strains, locus YLR262C, strain YPT6, hits give low values 0.662 | S. cerevisiae deletion strains, locus YLR268W, strain sec22, hits give low values 0.955 | S. cerevisiae deletion strains, locus YLR320W, strain mms22, hits give low values 1.01 | S. cerevisiae deletion strains, locus YLR330W, strain CHS5, hits give low values 0.975 | S. cerevisiae deletion strains, locus YLR342W, strain FKS1 (second series), hits give low values 1.04 | S. cerevisiae deletion strains, locus YLR342W, strain FKS1, hits give low values 0.997 | S. cerevisiae deletion strains, locus YLR357W, strain rsc2, hits give low values 0.895 | S. cerevisiae deletion strains, locus YLR370C, strain arc18, hits give low values 1 | S. cerevisiae deletion strains, locus YLR371W, strain rom2, hits give low values 0.986 | S. cerevisiae deletion strains, locus YLR384C, strain iki3, hits give low values 1.01 | S. cerevisiae deletion strains, locus YLR418C, strain cdc73, hits give low values 0.859 | S. cerevisiae deletion strains, locus YML016C, strain PPZ1, hits give low values 0.966 | S. cerevisiae deletion strains, locus YML032C, strain rad52, hits give low values 0.988 | S. cerevisiae deletion strains, locus YML120C, strain ndi1, hits give low values 0.995 | S. cerevisiae deletion strains, locus YML124C, strain tub3, hits give low values 0.96 | S. cerevisiae deletion strains, locus YMR058W, strain fet3, hits give low values 1 | S. cerevisiae deletion strains, locus YMR078C, strain ctf18, hits give low values 0.97 | S. cerevisiae deletion strains, locus YMR125W, strain sto1, hits give low values 1 | S. cerevisiae deletion strains, locus YMR129W, hits give low values 0.978 | S. cerevisiae deletion strains, locus YMR205C, strain PFK2, hits give low values 1.02 | S. cerevisiae deletion strains, locus YMR223W, strain ubp8, hits give low values 0.978 | S. cerevisiae deletion strains, locus YMR231W, strain pep5, hits give low values 0.989 | S. cerevisiae deletion strains, locus YMR263W, strain SAP30, hits give low values 0.985 | S. cerevisiae deletion strains, locus YMR307W, strain GAS1, hits give low values 1.06 | S. cerevisiae deletion strains, locus YNL067W, strain RPL9B, hits give low values 0.967 | S. cerevisiae deletion strains, locus YNL071W, strain lat1, hits give low values 0.996 | S. cerevisiae deletion strains, locus YNL128W, strain TEP1, hits give low values 0.978 | S. cerevisiae deletion strains, locus YNL153C, strain GIM3, hits give low values 0.989 | S. cerevisiae deletion strains, locus YNL209W, strain ssb2, hits give low values 1.01 | S. cerevisiae deletion strains, locus YNL233W, strain BNI4, hits give low values 0.982 | S. cerevisiae deletion strains, locus YNL248C, strain rpa49, hits give low values 1 | S. cerevisiae deletion strains, locus YNL250W, strain rad50, hits give low values 0.957 | S. cerevisiae deletion strains, locus YNL271C, strain bni1, hits give low values 0.956 | S. cerevisiae deletion strains, locus YNL298W, strain CLA4, hits give low values 0.994 | S. cerevisiae deletion strains, locus YNL322C, strain KRE1 (second series), hits give low values 0.996 | S. cerevisiae deletion strains, locus YNL322C, strain KRE1, hits give low values 0.977 | S. cerevisiae deletion strains, locus YNR049C, strain mso1, hits give low values 0.991 | S. cerevisiae deletion strains, locus YNR052C, strain pop2, hits give low values 0.993 | S. cerevisiae deletion strains, locus YOL006C, strain TOP1, hits give low values 0.895 | S. cerevisiae deletion strains, locus YOL012C, strain htz1 0.897 | S. cerevisiae deletion strains, locus YOL147C, strain pex11, hits give low values 0.964 | S. cerevisiae deletion strains, locus YOR001W, strain rrp6, hits give low values 1.01 | S. cerevisiae deletion strains, locus YOR061W, strain CKA2, hits give low values 0.974 | S. cerevisiae deletion strains, locus YOR069W, strain VPS5, hits give low values 0.979 | S. cerevisiae deletion strains, locus YOR070C, strain gyp1, hits give low values 0.985 | S. cerevisiae deletion strains, locus YOR080W, strain dia2, hits give low values 1 | S. cerevisiae deletion strains, locus YOR083W, strain WHI5, hits give low values 1 | S. cerevisiae deletion strains, locus YOR106W, strain vam3, hits give low values 1.02 | S. cerevisiae deletion strains, locus YOR136W, strain idh2, hits give low values 0.99 | S. cerevisiae deletion strains, locus YOR144C, strain elg1, hits give low values 0.975 | S. cerevisiae deletion strains, locus YOR184W, strain ser1, hits give low values 0.904 | S. cerevisiae deletion strains, locus YOR231W, strain MKK1, hits give low values 0.86 | S. cerevisiae deletion strains, locus YOR265W, strain rbl2, hits give low values 0.98 | S. cerevisiae deletion strains, locus YOR270C, strain vph1, hits give low values 1.1 | S. cerevisiae deletion strains, locus YOR290C, strain snf2, hits give low values 1.01 | S. cerevisiae deletion strains, locus YOR316C, strain cot1, hits give low values 0.964 | S. cerevisiae deletion strains, locus YPL051W, strain arl3, hits give low values 0.992 | S. cerevisiae deletion strains, locus YPL055C, strain LGE1, hits give low values 0.953 | S. cerevisiae deletion strains, locus YPL078C, strain atp4, hits give low values 1.02 | S. cerevisiae deletion strains, locus YPL106C, strain sse1, hits give low values 0.957 | S. cerevisiae deletion strains, locus YPL240C, strain hsp82, hits give low values 0.997 | S. cerevisiae deletion strains, locus YPL241C, strain CIN2, hits give low values 0.972 | S. cerevisiae deletion strains, locus YPR119W, strain clb2, hits give low values 0.955 | S. cerevisiae deletion strains, locus YPR141C, strain kar3, hits give low values 0.948 | S. cerevisiae deletion strains, locus YPR163C, strain tif3, hits give low values 0.992 | S. cerevisiae deletion strains, locus YPR167C, strain met16, hits give low values 0.976 | S. cerevisiae deletion strains, strain wtn01, hits give low values 0.962 | S. cerevisiae strains, strain wild type, hits give low values 0.969
